Measured values reported in PubChem BioAssay (EPA / NIEHS).
Calls of active or inactive are those of the source. How the source made its calls: active means hit-call score of the fitted dose curve at least 0.9, where 1 is the maximum; inactive means score below 0.9.

Tests used:
Details in all cases: mRNA level, 48 h; actives raise or lower the signal
[1] = read-out: Bcl-2 (BID) gene, BID (gene 637); assay: LTEA_HepaRG_BID: Life Technologies and Expression Analysis (LTEA) Assay for Bcl-2 (BID) gene using HepaRG (AID 2283476)
Summary of the method: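 Gain or loss of BID expression is fitted relative to 0.5% DMSO vehicle. Human HepaRG liver cells received a 48 h chemical exposure over an eight-point concentration range.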

Caspase-3 (Homo sapiens) = Caspase-3 (Homo sapiens) (UniProt P42574); assay: LTEA_HepaRG_CASP3: Life Technologies and Expression Analysis (LTEA) Assay for cysteine-aspartic acid protease (CASP3) using HepaRG (AID 2283477)
Caspase-3 (Homo sapiens), sequence (P42574 whole entry, looked up): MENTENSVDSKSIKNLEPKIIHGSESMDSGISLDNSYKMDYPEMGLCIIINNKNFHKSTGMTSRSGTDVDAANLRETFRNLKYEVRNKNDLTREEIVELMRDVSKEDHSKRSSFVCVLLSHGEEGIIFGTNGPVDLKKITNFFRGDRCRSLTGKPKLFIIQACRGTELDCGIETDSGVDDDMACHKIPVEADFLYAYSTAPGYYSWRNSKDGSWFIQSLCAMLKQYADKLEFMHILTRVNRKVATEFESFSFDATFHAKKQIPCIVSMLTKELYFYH
Summary of the method: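 Transcript-level assay: CASP3 mRNA in human HepaRG after 48 h treatment, eight half-log concentrations from 100 uM in 0.5% DMSO, quantified by qRT-PCR.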

[2] = read-out: Cytochrome P450 (CYP24A1), CYP24A1 (gene 1591); assay: LTEA_HepaRG_CYP24A1: Life Technologies and Expression Analysis (LTEA) Assay for Cytochrome P450 (CYP24A1) using HepaRG (AID 2283478)
Summary of the method: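 Gene expression of CYP24A1 by TaqMan qRT-PCR in HepaRG after 48 h treatment, highest concentration 100 uM; activity fitted in both directions relative to DMSO vehicle.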

[3] = read-out: Cytochrome P450 (CYP1A2), CYP1A2 (gene 1544); assay: LTEA_HepaRG_CYP1A2: Life Technologies and Expression Analysis (LTEA) Assay for Cytochrome P450 (CYP1A2) using HepaRG (AID 2283479)
Summary of the method: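 In duplicate wells, HepaRG cultures maintained in 0.5% DMSO were treated 48 h across an 8-point, half-log series topping at 100 uM; phenobarbital (1 mM) served as induction control. Expression was read by qRT-PCR.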

[4] = read-out: cysteine-aspartic acid protease (CASP8), CASP8 (gene 841); assay: LTEA_HepaRG_CASP8: Life Technologies and Expression Analysis (LTEA) Assay for cysteine-aspartic acid protease (CASP8) using HepaRG (AID 2283480)
Summary of the method: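 Differentiated HepaRG cells in serum-free induction medium, 48 h exposure, eight-point half-log series from 100 uM in 0.5% DMSO, duplicates. CASP8 mRNA by qRT-PCR, normalized to ACTB, GAPDH, POLR2A; bidirectional fit versus DMSO.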

[5] = read-out: Cytochrome P450 (CYP2B6), CYP2B6 (gene 1555); assay: LTEA_HepaRG_CYP2B6: Life Technologies and Expression Analysis (LTEA) Assay for Cytochrome P450 (CYP2B6) using HepaRG (AID 2283481)
Summary of the method: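 Human HepaRG, 48 h dosing, 0.5% DMSO vehicle, top dose 100 uM. CYP2B6 transcript by qRT-PCR, housekeeping-normalized, bidirectional curve fit.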

[6] = read-out: Cytochrome P450 2C19 (Homo sapiens) (UniProt P33261); assay: LTEA_HepaRG_CYP2C19: Life Technologies and Expression Analysis (LTEA) Assay for CYP2C19 using HepaRG (AID 2283482)
Summary of the method: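 Endpoint: CYP2C19 mRNA change, bidirectional fit vs 0.5% DMSO. Cells: HepaRG, 48 h exposure, eight-point series topping at 100 uM. Quantitation: qRT-PCR normalized to ACTB, GAPDH, POLR2A.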

CYP2C8 (gene 1558) = assay: LTEA_HepaRG_CYP2C8: Life Technologies and Expression Analysis (LTEA) Assay for CYP2C8 using HepaRG (AID 2283483)
Summary of the method: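 Differentiated HepaRG cells in serum-free induction medium exposed 48 h in duplicate to 8 half-log concentrations from 100 uM in 0.5% DMSO. CYP2C8 mRNA by qRT-PCR normalized to ACTB, GAPDH, POLR2A; bidirectional fit versus DMSO.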

CYP2C9 (gene 1559) = assay: LTEA_HepaRG_CYP2C9: Life Technologies and Expression Analysis (LTEA) Assay for CYP2C9 using HepaRG (AID 2283484)
Summary of the method: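 Differentiated human HepaRG cells in serum-free induction medium were exposed 48 h to chemicals in 8-point half-log series from 100 uM (0.5% DMSO), in duplicate. CYP2C9 mRNA was measured by qRT-PCR, normalized to ACTB/GAPDH/POLR2A, with bidirectional fitting versus DMSO.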

CYP2E1 (gene 1571) = assay: LTEA_HepaRG_CYP2E1: Life Technologies and Expression Analysis (LTEA) Assay for CYP2E1 using HepaRG (AID 2283485)
Summary of the method: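 Differentiated HepaRG cells were treated in duplicate for 48 h with chemicals in 0.5% DMSO, from 100 uM downward in half-log dilutions. RNA was then analysed by qRT-PCR for CYP2E1 induction or loss.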

CYP4A11 (gene 1579) = assay: LTEA_HepaRG_CYP4A11: Life Technologies and Expression Analysis (LTEA) Assay for CYP4A11 using HepaRG (AID 2283486)
Summary of the method: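 Human hepatic HepaRG cultures receive duplicate 48 h exposures across a concentration-response series topping at 100 uM. Expression changes in CYP4A11 are measured by qRT-PCR relative to DMSO controls.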

[7] = read-out: DNA damage-inducible transcript 3 (DDIT3), DDIT3 (gene 1649); assay: LTEA_HepaRG_DDIT3: Life Technologies and Expression Analysis (LTEA) Assay for DNA damage-inducible transcript 3 (DDIT3) using HepaRG (AID 2283488)
Summary of the method: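 Changes in DDIT3 transcript, in either direction relative to 0.5% DMSO vehicle, were quantified by TaqMan qRT-PCR after 48 h chemical exposure of HepaRG cells at 8 concentrations, maximum 100 uM.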

[8] = read-out: Pro-epidermal growth factor (Homo sapiens) (UniProt P01133); assay: LTEA_HepaRG_EGF: Life Technologies and Expression Analysis (LTEA) Assay for Epidermal growth factor (EGF) using HepaRG (AID 2283489)
Summary of the method: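 Concentration-response mRNA assay: HepaRG cells dosed 48 h (max 100 uM, 0.5% DMSO), EGF measured by qRT-PCR and normalized to ACTB/GAPDH/POLR2A.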

[9] = read-out: Early growth response protein 1 (EGR1) transcription factor, EGR1 (gene 1958); assay: LTEA_HepaRG_EGR1: Life Technologies and Expression Analysis (LTEA) Assay for Early growth response protein 1 (EGR1) transcription factor using HepaRG (AID 2283490)
Summary of the method: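 Differentiated HepaRG cells in serum-free induction medium exposed 48 hours, duplicate, to 8 half-log concentrations up to 100 uM in 0.5% DMSO. EGR1 mRNA measured by TaqMan qRT-PCR, normalized to ACTB, GAPDH, POLR2A; bidirectional fit versus DMSO.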

[10] = read-out: Ezrin (EZR), EZR (gene 7430); assay: LTEA_HepaRG_EZR: Life Technologies and Expression Analysis (LTEA) Assay for Ezrin (EZR) using HepaRG (AID 2283491)
Summary of the method: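 EZR transcript levels came from Fluidigm qRT-PCR and were normalized to three housekeeping genes after 48 h chemical exposure of HepaRG cells. Dosing used an 8-point half-log series with a 100 uM top concentration in 0.5% DMSO, tested in duplicate; both directions were fitted versus vehicle.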

[11] = read-out: Cytochrome P450 3A7 (Homo sapiens) (UniProt P24462); assay: LTEA_HepaRG_CYP3A7: Life Technologies and Expression Analysis (LTEA) Assay for CYP3A7 using HepaRG (AID 2283492)
Summary of the method: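 qRT-PCR of CYP3A7 in HepaRG lysates after 48 h treatment; concentration-response (8 points, max 100 uM) analysed bidirectionally relative to 0.5% DMSO controls.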

CYP3A5 (gene 1577) = assay: LTEA_HepaRG_CYP3A5: Life Technologies and Expression Analysis (LTEA) Assay for CYP3A5 using HepaRG (AID 2283493)
Summary of the method: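 mRNA induction or loss of CYP3A5 assessed in HepaRG after 48 h dosing, 100 uM top concentration, duplicate wells; TaqMan qRT-PCR with ACTB, GAPDH, POLR2A normalization; 0.5% DMSO as negative control.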

[12] = read-out: Fatty Acid-Binding Protein 1 (FABP1), FABP1 (gene 2168); assay: LTEA_HepaRG_FABP1: Life Technologies and Expression Analysis (LTEA) Assay for Fatty Acid-Binding Protein 1 (FABP1) using HepaRG (AID 2283494)
Summary of the method: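 Differentiated human HepaRG cells exposed 48 h in serum-free induction medium to eight half-log concentrations up to 100 uM (0.5% DMSO), duplicate. FABP1 mRNA by qRT-PCR, normalised to ACTB, GAPDH, POLR2A; bidirectional fitting against DMSO.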

[13] = read-out: Cytochrome P450 4A22 (Homo sapiens) (UniProt Q5TCH4); assay: LTEA_HepaRG_CYP4A22: Life Technologies and Expression Analysis (LTEA) Assay for Cytochrome P450 4A22 (CYP4A22) using HepaRG (AID 2283495)
Summary of the method: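 Concentration-response (8 points, max 100 uM, 0.5% DMSO) in human HepaRG liver cells after 48 h exposure. CYP4A22 mRNA by TaqMan qRT-PCR with housekeeping-gene normalization.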

[14] = read-out: Cytochrome P450 3A4 (Homo sapiens) (UniProt P08684); assay: LTEA_HepaRG_CYP3A4: Life Technologies and Expression Analysis (LTEA) Assay for CYP3A4 using HepaRG (AID 2283487)
Summary of the method: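 Differentiated HepaRG cells, plated 48 h, then dosed 48 h in serum-free induction medium with 0.5% DMSO, 8 half-log concentrations up to 100 uM, duplicate. CYP3A4 mRNA by qRT-PCR, normalized to ACTB/GAPDH/POLR2A; bidirectional fit versus DMSO.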

Measured: AC50

Cytochrome P450 3A7 (Homo sapiens), sequence (P24462 whole entry, looked up): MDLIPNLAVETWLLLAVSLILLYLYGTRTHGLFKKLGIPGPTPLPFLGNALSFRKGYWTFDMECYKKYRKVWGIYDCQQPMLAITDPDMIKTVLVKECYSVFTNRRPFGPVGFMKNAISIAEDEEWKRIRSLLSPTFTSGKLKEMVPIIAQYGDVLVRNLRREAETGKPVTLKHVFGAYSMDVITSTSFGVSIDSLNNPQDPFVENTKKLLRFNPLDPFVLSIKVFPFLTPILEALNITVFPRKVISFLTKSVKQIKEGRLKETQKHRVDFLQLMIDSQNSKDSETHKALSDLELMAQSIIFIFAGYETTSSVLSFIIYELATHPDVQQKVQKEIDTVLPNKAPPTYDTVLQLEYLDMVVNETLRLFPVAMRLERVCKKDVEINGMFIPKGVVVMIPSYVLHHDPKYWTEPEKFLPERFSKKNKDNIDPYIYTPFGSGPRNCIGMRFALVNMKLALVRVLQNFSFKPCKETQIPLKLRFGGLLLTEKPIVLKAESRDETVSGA
Cytochrome P450 3A4 (Homo sapiens), sequence (P08684 whole entry, looked up): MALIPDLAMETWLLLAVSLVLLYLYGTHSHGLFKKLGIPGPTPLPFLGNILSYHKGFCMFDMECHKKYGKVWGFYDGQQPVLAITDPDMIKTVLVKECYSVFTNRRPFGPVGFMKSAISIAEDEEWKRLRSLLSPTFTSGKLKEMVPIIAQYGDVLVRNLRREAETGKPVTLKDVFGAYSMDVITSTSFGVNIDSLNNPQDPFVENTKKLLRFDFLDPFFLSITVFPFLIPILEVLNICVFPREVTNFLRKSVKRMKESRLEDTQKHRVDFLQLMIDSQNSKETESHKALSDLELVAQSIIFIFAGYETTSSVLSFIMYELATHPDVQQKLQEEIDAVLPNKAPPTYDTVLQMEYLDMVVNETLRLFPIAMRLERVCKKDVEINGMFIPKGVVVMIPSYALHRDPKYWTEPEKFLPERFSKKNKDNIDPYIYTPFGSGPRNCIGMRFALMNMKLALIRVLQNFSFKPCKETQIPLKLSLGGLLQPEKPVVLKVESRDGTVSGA
Cytochrome P450 2C19 (Homo sapiens), sequence (P33261 whole entry, looked up): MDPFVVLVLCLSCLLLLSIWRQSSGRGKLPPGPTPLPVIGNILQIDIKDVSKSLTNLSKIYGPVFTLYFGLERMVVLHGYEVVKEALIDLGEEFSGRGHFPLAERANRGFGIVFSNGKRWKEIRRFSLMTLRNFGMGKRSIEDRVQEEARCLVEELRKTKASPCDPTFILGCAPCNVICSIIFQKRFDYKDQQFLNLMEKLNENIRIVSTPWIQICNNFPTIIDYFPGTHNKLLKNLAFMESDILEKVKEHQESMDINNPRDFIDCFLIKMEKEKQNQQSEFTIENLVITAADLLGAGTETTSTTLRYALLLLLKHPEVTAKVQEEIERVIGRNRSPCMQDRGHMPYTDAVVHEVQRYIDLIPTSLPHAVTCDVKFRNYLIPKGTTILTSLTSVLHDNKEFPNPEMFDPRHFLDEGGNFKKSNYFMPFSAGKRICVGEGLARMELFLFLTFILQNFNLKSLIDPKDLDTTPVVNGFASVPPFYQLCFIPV

CCCN(CCC)N=O
active: [5] 11 µM
inactive: [1] | Caspase-3 (Homo sapiens) | [2] | [3] | [4] | [6] | CYP2C8 (gene 1558) | CYP2C9 (gene 1559) | CYP2E1 (gene 1571) | CYP4A11 (gene 1579) | [7] | [8] | [9] | [10] | [11] | CYP3A5 (gene 1577) | [12] | [13]

c1cc2ccc3cccc4ccc(c1)c2c34
inactive: [1] | Caspase-3 (Homo sapiens) | [2] | [4] | CYP2C9 (gene 1559) | CYP4A11 (gene 1579) | [7] | [8] | [9] | [10] | CYP3A5 (gene 1577) | [12] | [13]
active: [3] 50 µM | [5] 6.95 µM | [6] 4.34 µM | CYP2C8 (gene 1558) 4.67 µM | CYP2E1 (gene 1571) 29.6 µM

ClC1=C(Cl)[C@]2(Cl)[C@@H]3[C@@H](Cl)[C@H]4O[C@H]4[C@@H]3C1(Cl)C2(Cl)Cl
active: [5] 0.526 µM | [6] 1.21 µM | CYP2E1 (gene 1571) 25.5 µM | CYP4A11 (gene 1579) 31.1 µM | [14] 1.35 µM | [11] 1.77 µM | [12] 50 µM | [13] 24.9 µM
inactive: [1] | Caspase-3 (Homo sapiens) | [2] | [3] | [4] | CYP2C8 (gene 1558) | CYP2C9 (gene 1559) | [7] | [8] | [9] | [10] | CYP3A5 (gene 1577)

CCOCCOC(C)=O
active: [5] 20.3 µM
inactive: [1] | Caspase-3 (Homo sapiens) | [2] | [3] | [4] | [6] | CYP2C8 (gene 1558) | CYP2C9 (gene 1559) | CYP2E1 (gene 1571) | CYP4A11 (gene 1579) | [14] | [7] | [8] | [9] | [10] | [11] | CYP3A5 (gene 1577) | [12] | [13]

CCCCCCOC(=O)c1ccccc1C(=O)OCCCCCC
inactive: [1] | Caspase-3 (Homo sapiens) | [2] | [4] | [5] | [6] | CYP2C8 (gene 1558) | CYP2C9 (gene 1559) | CYP2E1 (gene 1571) | [7] | [8] | [9] | [10] | [11] | CYP3A5 (gene 1577) | [12]
active: [3] 50 µM | CYP4A11 (gene 1579) 74.7 µM | [13] 83.9 µM

O=C(O)C(F)(F)C(F)(F)C(F)(F)C(F)(F)C(F)(F)F
inactive: [1] | [2] | [3] | [4] | CYP2E1 (gene 1571) | [14] | [7] | [8] | [9] | [10] | [11] | CYP3A5 (gene 1577)
active: Caspase-3 (Homo sapiens) 9.92 µM | [5] 19.6 µM | [6] 5.35 µM | CYP2C8 (gene 1558) 8.32 µM | CYP2C9 (gene 1559) 9.92 µM | CYP4A11 (gene 1579) 50 µM | [12] 12 µM | [13] 13.3 µM
